Measured values: the supplement of paper PMC11732987, “Enantioselective OTUD7B fragment discovery through chemoproteomics screening and high-throughput optimisation” (Communications Chemistry, 2025)

Experiments:
Test in all cases: log2 ratio of Biotin-Ahx-Ub-VS probe labelling (fragment/DMSO); higher = less target engagement (more negative = stronger competition), active = hit call of the paper (q ≤ 0.05, log2 ratio ≤ -1)
Conditions in all cases: compound concentration: 200 uM; treatment time: 3 h
USP34 = USP34 (UniProt Q70CQ2)
Chain of USP34 (Q70CQ2 whole entry, the tested form may be a part): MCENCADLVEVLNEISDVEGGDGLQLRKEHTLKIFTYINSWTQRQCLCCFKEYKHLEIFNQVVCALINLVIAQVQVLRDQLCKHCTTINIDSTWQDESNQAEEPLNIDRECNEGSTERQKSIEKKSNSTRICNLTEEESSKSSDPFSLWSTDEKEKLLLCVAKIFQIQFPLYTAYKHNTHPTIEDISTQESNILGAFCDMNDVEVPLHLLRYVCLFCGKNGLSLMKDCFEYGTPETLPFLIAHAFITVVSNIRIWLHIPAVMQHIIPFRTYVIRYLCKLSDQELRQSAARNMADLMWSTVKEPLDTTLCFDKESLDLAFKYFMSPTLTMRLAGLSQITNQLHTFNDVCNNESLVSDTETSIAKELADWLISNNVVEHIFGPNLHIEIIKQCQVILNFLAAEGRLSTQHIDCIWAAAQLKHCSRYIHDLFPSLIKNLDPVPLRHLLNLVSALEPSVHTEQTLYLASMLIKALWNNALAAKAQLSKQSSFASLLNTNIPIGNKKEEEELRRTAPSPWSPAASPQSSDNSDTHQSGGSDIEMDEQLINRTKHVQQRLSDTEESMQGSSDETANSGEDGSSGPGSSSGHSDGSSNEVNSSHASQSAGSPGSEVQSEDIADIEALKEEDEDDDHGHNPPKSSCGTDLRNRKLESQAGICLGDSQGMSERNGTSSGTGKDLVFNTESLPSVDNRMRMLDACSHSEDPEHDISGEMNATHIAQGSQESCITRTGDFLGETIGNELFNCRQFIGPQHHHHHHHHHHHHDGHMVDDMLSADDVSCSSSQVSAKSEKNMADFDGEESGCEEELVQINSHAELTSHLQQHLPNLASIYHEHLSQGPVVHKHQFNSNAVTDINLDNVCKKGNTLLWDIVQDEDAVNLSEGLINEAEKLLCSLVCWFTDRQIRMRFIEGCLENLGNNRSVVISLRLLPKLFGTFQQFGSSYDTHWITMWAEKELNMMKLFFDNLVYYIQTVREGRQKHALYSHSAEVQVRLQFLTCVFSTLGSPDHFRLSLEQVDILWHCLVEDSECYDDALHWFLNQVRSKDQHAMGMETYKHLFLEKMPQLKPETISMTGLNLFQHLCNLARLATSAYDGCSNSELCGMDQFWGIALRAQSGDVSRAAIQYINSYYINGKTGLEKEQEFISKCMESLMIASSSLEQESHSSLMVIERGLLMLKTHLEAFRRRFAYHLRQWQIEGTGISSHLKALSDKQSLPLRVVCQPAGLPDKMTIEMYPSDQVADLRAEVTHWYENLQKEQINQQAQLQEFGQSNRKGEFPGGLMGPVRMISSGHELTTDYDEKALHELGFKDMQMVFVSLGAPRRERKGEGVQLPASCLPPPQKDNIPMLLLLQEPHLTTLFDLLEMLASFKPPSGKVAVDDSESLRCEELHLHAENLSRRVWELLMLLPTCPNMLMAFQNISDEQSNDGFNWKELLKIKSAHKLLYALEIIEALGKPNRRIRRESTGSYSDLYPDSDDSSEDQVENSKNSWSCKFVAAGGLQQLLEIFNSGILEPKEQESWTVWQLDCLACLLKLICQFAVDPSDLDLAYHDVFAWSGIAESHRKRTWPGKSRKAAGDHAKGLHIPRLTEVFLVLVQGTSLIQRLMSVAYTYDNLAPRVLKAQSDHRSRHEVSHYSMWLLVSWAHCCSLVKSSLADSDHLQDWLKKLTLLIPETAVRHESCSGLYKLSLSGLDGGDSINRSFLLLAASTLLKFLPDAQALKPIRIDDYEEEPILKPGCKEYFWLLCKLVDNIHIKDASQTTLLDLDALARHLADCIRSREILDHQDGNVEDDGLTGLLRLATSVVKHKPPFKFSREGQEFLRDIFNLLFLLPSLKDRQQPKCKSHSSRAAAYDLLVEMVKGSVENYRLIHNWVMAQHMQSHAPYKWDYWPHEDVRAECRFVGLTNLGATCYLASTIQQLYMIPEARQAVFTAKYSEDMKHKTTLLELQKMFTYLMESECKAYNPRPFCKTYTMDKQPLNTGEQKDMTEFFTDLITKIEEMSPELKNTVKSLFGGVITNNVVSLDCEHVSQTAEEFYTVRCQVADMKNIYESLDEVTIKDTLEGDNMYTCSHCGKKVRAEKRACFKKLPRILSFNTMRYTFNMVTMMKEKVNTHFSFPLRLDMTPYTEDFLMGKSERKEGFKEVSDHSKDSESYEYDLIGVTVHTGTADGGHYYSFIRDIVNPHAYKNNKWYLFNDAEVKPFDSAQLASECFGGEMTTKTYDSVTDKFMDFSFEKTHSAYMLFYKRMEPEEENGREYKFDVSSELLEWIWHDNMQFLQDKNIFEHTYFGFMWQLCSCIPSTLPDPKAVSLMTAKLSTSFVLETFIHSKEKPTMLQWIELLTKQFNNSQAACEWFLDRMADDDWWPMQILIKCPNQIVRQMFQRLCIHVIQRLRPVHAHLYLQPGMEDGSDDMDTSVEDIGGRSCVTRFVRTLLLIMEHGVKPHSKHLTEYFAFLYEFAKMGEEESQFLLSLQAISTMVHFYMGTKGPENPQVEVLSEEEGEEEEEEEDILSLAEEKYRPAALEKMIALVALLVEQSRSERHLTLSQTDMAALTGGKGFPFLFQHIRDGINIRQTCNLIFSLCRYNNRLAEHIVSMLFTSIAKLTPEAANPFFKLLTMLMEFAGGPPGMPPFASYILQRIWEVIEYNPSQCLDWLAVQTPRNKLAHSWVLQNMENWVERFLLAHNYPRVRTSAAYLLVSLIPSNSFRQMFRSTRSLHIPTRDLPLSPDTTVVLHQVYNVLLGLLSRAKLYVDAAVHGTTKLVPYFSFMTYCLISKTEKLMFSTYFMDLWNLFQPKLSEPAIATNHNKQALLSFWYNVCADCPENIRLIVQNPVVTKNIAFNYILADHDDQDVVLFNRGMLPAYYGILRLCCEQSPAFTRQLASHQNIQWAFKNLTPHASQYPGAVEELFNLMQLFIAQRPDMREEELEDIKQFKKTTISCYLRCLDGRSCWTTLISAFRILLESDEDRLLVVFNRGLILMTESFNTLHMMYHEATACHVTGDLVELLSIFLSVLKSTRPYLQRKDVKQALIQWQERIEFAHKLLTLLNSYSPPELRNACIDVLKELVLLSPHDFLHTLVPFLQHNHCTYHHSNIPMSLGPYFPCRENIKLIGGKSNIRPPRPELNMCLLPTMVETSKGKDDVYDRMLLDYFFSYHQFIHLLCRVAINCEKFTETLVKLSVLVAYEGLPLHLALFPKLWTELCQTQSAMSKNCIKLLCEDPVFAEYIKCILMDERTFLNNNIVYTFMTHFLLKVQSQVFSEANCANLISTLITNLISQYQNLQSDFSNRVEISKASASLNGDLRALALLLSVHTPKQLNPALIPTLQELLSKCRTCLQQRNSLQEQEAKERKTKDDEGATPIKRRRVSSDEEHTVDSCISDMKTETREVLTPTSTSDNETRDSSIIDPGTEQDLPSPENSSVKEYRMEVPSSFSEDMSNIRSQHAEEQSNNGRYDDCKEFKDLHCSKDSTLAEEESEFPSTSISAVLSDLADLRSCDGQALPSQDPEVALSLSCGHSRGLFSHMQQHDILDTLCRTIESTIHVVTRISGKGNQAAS
Procedure, shortened: (§1)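 Triplicate samples of HEK293T lysate, 495 µg each, received fragment at 200 µM or vehicle for 3 h, followed by Biotin-Ahx-Ub-VS (0.5 µM final) for 1 h. After NeutrAvidin enrichment of labelled DUBs and LysC/trypsin digestion, peptides were run by diaPASEF LC-MS/MS. The values are average log2 fragment/vehicle ratios from global-median-normalised Spectronaut label-free quantities, tested by unpaired t-test on proteins having ≥2 unique peptides.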

USP36 = biological target: T1, USP36 (UniProt Q9P275)
T1 sequence (whole entry): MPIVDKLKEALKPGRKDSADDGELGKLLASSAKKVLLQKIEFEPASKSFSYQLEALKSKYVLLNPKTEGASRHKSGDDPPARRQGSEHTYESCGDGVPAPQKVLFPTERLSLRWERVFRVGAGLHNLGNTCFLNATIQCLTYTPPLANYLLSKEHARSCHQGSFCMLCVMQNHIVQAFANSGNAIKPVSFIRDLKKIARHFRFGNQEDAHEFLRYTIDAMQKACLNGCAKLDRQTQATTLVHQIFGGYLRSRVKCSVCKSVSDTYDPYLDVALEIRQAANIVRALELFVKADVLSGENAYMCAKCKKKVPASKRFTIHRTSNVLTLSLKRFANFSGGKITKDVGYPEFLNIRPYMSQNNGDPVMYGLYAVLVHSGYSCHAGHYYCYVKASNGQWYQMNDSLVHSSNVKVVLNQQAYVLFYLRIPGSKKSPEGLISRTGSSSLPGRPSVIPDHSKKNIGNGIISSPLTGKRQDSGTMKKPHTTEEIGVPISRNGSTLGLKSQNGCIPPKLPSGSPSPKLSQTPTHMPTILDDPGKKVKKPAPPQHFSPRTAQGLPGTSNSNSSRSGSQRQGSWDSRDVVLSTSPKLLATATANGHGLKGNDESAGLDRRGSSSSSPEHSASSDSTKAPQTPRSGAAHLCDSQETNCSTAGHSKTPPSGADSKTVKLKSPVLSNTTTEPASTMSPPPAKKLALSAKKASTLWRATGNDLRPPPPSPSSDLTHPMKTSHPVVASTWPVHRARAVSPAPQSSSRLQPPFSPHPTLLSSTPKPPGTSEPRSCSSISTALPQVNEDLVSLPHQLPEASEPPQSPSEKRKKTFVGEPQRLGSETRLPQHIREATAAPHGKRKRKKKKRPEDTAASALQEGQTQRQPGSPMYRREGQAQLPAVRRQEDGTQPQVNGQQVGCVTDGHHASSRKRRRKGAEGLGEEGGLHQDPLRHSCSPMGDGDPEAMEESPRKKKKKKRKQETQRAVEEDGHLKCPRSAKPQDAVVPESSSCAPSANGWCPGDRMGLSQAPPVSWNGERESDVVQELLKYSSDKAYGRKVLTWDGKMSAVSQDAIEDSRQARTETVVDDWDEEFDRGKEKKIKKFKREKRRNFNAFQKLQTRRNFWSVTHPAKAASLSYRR
Procedure, shortened: as §1

USP38 = biological target: T2, USP38 (UniProt Q8NB14)
T2 sequence (whole entry): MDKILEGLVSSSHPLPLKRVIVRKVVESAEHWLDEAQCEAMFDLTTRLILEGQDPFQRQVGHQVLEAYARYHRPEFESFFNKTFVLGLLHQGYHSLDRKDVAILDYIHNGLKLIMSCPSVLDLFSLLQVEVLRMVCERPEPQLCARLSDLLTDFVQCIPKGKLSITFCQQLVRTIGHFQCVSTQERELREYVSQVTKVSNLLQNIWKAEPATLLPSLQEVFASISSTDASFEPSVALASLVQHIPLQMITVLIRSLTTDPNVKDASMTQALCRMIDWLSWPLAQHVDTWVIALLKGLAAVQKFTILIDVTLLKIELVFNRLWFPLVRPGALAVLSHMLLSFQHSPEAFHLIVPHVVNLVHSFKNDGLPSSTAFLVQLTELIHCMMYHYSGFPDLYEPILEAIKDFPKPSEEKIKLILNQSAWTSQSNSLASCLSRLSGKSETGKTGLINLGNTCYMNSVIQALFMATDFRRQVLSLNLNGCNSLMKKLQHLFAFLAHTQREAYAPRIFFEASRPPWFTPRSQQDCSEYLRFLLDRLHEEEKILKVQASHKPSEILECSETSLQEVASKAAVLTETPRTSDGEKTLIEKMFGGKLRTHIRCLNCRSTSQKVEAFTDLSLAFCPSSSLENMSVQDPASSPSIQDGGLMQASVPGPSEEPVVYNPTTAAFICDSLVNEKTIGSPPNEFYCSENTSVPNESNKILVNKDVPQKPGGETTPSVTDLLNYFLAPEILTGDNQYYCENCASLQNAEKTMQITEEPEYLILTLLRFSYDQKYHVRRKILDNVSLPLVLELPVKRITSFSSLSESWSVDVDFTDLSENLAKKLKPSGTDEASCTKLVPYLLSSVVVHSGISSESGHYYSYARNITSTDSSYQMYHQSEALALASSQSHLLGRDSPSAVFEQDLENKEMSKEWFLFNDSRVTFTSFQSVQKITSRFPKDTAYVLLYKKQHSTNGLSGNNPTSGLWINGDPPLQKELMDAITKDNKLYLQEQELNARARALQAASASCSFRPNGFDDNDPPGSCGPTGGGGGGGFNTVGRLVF
Procedure, shortened: as §1

USP39 = biological target: T3, USP39 (UniProt Q53GS9)
T3 sequence (whole entry): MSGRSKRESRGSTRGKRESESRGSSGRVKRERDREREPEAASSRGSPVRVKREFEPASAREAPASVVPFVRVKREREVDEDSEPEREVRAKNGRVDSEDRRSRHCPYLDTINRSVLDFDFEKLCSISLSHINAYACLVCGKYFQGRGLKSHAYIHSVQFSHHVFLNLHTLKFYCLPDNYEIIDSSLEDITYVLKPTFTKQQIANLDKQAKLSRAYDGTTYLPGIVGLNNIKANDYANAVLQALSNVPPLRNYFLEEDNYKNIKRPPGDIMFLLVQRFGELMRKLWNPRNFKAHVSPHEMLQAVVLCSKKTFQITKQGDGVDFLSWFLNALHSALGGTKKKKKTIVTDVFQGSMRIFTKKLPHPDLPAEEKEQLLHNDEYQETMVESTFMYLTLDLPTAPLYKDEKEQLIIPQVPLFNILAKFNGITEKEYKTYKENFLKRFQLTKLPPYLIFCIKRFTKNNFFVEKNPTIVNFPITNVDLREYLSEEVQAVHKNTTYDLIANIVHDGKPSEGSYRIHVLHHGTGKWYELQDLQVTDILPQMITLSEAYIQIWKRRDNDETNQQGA
Procedure, shortened: as §1

USP4 = biological target: T4, USP4 (UniProt Q13107)
T4 sequence (whole entry): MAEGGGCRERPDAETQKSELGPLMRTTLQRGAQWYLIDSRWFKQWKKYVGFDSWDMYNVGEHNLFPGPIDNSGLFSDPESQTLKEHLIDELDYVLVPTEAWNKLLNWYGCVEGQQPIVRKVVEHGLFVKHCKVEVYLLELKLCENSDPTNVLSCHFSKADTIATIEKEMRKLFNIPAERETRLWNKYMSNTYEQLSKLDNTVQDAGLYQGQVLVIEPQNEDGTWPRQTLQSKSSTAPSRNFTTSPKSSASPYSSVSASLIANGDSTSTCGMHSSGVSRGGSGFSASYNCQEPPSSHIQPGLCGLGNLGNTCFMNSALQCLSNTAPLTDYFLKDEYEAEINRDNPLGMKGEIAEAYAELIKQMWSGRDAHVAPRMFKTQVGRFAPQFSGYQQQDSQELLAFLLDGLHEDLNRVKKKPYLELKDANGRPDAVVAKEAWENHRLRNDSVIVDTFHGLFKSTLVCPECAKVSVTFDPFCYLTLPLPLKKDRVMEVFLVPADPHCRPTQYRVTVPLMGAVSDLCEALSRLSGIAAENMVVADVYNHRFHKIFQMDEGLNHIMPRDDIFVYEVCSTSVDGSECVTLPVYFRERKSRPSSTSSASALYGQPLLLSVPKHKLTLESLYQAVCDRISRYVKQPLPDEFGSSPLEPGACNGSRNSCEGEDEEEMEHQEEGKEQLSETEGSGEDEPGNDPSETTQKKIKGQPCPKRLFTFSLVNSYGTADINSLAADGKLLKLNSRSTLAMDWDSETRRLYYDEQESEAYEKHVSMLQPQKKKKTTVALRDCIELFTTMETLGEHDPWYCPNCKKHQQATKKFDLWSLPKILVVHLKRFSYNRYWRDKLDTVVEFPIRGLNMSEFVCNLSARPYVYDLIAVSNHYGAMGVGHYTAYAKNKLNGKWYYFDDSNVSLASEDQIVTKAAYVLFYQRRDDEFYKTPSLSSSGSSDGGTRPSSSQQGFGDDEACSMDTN
Procedure, shortened: as §1

Measured: log2 ratio of Biotin-Ahx-Ub-VS probe labelling

Cc1cc(CC(C)NC(=O)CCl)n[nH]1 (stereo not given)
inactive: USP34 -0.00217 | USP36 -0.0115 | USP38 -0.279 | USP39 -0.196 | USP4 -0.0597
